Tests used:
Assay in all cases: PBM binding z-score (relative to random genomic background probes); higher = stronger binding; sequences stand for … in GC…GCGATTGACAGCGTAGAATGAAGG
[1] = system: PPARg:RXRa DBDmut IVT, anti-RXR (DBD mutation: RXRa K156A/R161A, NR concentration 270 nM, RXRa partner concentration 90 nM)
Method in brief: (§1)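 Ligand-free nuclear receptor dimers were applied to custom Agilent 4×180K protein-binding microarrays whose double-stranded probes carried direct-repeat seeds, single-nucleotide variants, half-site ablations and random human genomic background sequences in 34-nt variable regions. Incubation lasted 1 h. Binding z-scores were computed against the random background probes from regression-normalized fluorescence.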

[2] = system: PPARg:RXRa IVT, anti-PPARg (NR concentration 270 nM, RXRa partner concentration 90 nM)
Method in brief: as §1

[3] = system: PPARg DBDmut:RXRa IVT, anti-PPARg (DBD mutation: PPARg1 K132A/R137A, NR concentration 270 nM, RXRa partner concentration 90 nM)
Method in brief: as §1

[4] = system: PPARg DBDmut IVT, anti-PPARg (DBD mutation: PPARg1 K132A/R137A, NR concentration 270 nM)
Method in brief: as §1

[5] = system: PPARg homodimer (NR concentration 180 nM)
Method in brief: as §1

[6] = system: PXR:RXRa (NR concentration 270 nM, RXRa partner concentration 90 nM)
Method in brief: as §1

[7] = system: PXR homodimer (NR concentration 270 nM)
Method in brief: as §1

[8] = system: RARa:RXR (NR concentration 270 nM, RXRa partner concentration 90 nM)
Method in brief: as §1

[9] = system: RARa homodimer (NR concentration 270 nM)
Method in brief: as §1

[10] = system: RARb:RXRa (NR concentration 270 nM, RXRa partner concentration 90 nM)
Method in brief: as §1

Sequence | PBM binding z-score [1] | PBM binding z-score [2] | PBM binding z-score [3] | PBM binding z-score [4] | PBM binding z-score [5] | PBM binding z-score [6] | PBM binding z-score [7] | PBM binding z-score [8] | PBM binding z-score [9] | PBM binding z-score [10]
AAAATGAGGTTATACGTAGATCAGGGAAGAAAGT | 4.62 | 3.11 | 2.19 | 1.29 | 0.818 | 1.37 | 0.994 | 1.99 | 0.921 | 1.56
TCTAGCAGGCCAGAGGGTCACTAAAGAGGTACGG | 0.806 | 0.475 | -0.497 | -1.37 | 0.659 | 1.14 | -0.609 | 1.8 | -0.574 | 2.05
CCGACTGGGCCATCAGGTCATTGATATCAACGTT | 3.07 | 3.51 | -1.33 | -0.437 | 0.811 | 1.47 | 0.46 | 1.85 | -0.257 | 2.04
CAAACTAGGTCACGGGAAGGTCAAAGTCCGCATG | 8.72 | 9.17 | 2.85 | 3.73 | 5.61 | 5.97 | 1.41 | 7.17 | 1.78 | 5.43
CCAACTAGGTCAAGGTCAAAGTCGGTTTGTGCCA | 8.26 | 8.03 | 1.26 | 1.36 | 4.31 | 5.31 | 2.55 | 5.24 | 3.41 | 5.3
ACTAGTAGGCCAAGTTTGGGTCACTCAAACAAAG | 5.38 | 4.97 | 0.793 | 0.699 | 0.944 | 0.935 | -0.0858 | 1.74 | -0.227 | 2.11
AGTATGAGGTTAAGATCAGGGAAACAGAATACAT | 0.462 | 1.01 | 0.752 | 1.37 | 1.32 | 1.15 | 0.499 | 1.84 | 0.731 | 1.98
TGAATGAGGTTAAAGACCAGGGAACGTGGCGTCG | 1.75 | 2.7 | 1.19 | 0.401 | 0.683 | 1.08 | -0.0383 | 2.17 | 0.0679 | 1.84
CGTCAAAGTTCAACTAAGGTAACGTAGAGCACGC | 0.564 | 2.32 | 0.885 | 0.785 | 3.17 | 5.54 | 3.81 | 4.57 | 1.67 | 5.24
TCTTGTAGACCAGCAGGTTAAGAAAGCTGGCCAA | 1.63 | 0.1 | -1.37 | -0.977 | -0.0673 | 0.0995 | -0.534 | 0.371 | -0.568 | 0.179
GCTTGTAGATCAAGATTAAGAAAGACTAAGCTAA | 0.366 | -0.13 | 0.0686 | 0.0924 | -0.256 | -0.671 | -0.582 | -0.252 | -0.194 | -0.426
GTAACGAGGGCAAAGTTGATAGCATCTGTCGACG | 4.16 | 4.69 | 0.947 | 0.296 | 0.574 | 1.36 | 0.402 | 1.77 | 0.268 | 2.36
TTACCAAGGTGTAAGGTCGTTGATGCACGCCTTG | -0.345 | 1.3 | 0.0676 | -0.033 | 0.125 | 1.1 | 0.267 | 1.38 | -0.417 | 1.09
TCTTGTATATCAGCAGGTTAAGAAAGCTGGCCAA | 2.07 | 0.6 | 0.115 | 0.41 | 0.718 | 0.584 | 0.0851 | 0.998 | 0.982 | 0.687
GCTTTTAGTTGAAAGGGCAACCGAATGATTCTCG | 0.524 | 0.732 | 0.316 | 0.582 | 0.658 | 0.695 | -0.255 | 0.953 | -0.0621 | 2.16
CTCGAAAGGTCGTGCACAGGTGAGTATACCAAAC | 0.853 | 2.21 | 0.533 | 0.411 | 2.02 | 3.56 | 0.388 | 4.46 | 0.659 | 4.07
CGTCAAAGTGCAACTAAGGTAACGTAAAGCACGC | 0.000169 | 0.492 | -0.123 | -0.228 | 0.0705 | 1.55 | 0.00934 | 2.04 | -0.027 | 2.07
ATATGTAGGTTAAGGGTCATTAAGGTTGGTTCGC | 7.35 | 7.81 | 2.09 | 1.17 | 3.24 | 4.92 | 3.59 | 5.16 | 2.38 | 3.74
TAGCCTAGGTCATTCAGGGGCCAGTATCGAAAGC | 1.77 | 2.83 | 0.988 | -0.403 | 1.28 | 2.47 | 0.344 | 3.36 | -0.599 | 3.67
CCAGACACGTGAGAAGGTAACTCAGCCTCGATTA | -0.227 | -0.531 | -0.51 | -0.51 | 0.168 | -0.212 | 0.145 | -0.206 | 0.356 | -0.318
TCTATTAGTTGATTAAGGCAACCGAAACAGCGGA | 2.31 | 0.341 | 1.4 | 0.689 | 0.977 | 0.454 | 0.378 | 0.873 | 1.34 | 0.0773
CCTACTGGCCCACGAAAGGTCATTGATTCAGTGA | -0.126 | 0.861 | -0.814 | -1.14 | 3 | 5.2 | 1.92 | 5.64 | 2.79 | 3.94

Sequence | PBM binding z-score [1] | PBM binding z-score [2] | PBM binding z-score [3] | PBM binding z-score [4] | PBM binding z-score [5] | PBM binding z-score [6] | PBM binding z-score [7] | PBM binding z-score [8] | PBM binding z-score [9] | PBM binding z-score [10]
CCTTTTAGTTGACCATAAGGGCAACCGAAGCTCG | 0.494 | 1.26 | 0.935 | 0.61 | 1.45 | 0.87 | 0.536 | 0.957 | 1.78 | 1.86
GATACAGGGTCAGCTAGAGGCCAGAGAATGGAAA | 1.5 | 2.31 | 0.246 | -1.1 | 2.84 | 3.34 | 0.000802 | 4.73 | 0.734 | 4.34
ATCTCTAGGTAAAGATAGTGCAGTGAATGCAAAT | 1.33 | 1.62 | 0.773 | 0.751 | -0.52 | -0.0642 | -0.041 | 0.189 | 0.661 | -0.164
ATACCAAGGTGATCGTTAGGTCGTTGATACTAAC | 0.451 | 1.04 | 0.332 | 1.27 | 0.52 | 0.494 | 0.467 | 1.25 | 0.0968 | 0.816
TCATATAGGTAATACAGGTGAAAATCGGCATCTA | 3.9 | 3.09 | 1.52 | 1.47 | 1.22 | 0.9 | 0.486 | 1.46 | 1.89 | 0.59
ATAAGTAGGTTATCGGGTCATTCAGTTTGCGCAT | 7.58 | 7.8 | 5.22 | 5.33 | 3.5 | 3.91 | 7.66 | 3.84 | 2.2 | 2.61
TCTGCTAGGTCAACGATGGACAGCTAATCTGCTA | 3.88 | 4.29 | 1.56 | 0.358 | 1.08 | 1.32 | -0.751 | 2.01 | -0.131 | 3.97
ACTCGGAGGACAAAGGTCAGACCTACGCCAGTGA | 0.683 | 3.73 | 0.128 | -0.307 | 3.27 | 4.16 | 0.401 | 5.43 | 1.5 | 4.5
CCGAGTTGGTTATGGGGCATTCAGGCAACGGTGA | 0.136 | 0.993 | -0.435 | -0.836 | 0.998 | 0.00372 | 0.402 | 0.155 | 0.692 | 0.288
CGACCTAGGTCAGAACAGGACAGTGAAGGATGAT | 2.58 | 2.09 | -0.486 | -0.795 | 1.04 | 1.42 | -0.195 | 0.948 | 0.342 | 3.33
ACTCGCAGGACAAAGGTCAGAGCTACGCCAGTGA | 0.731 | 2.9 | 0.371 | -0.29 | 1.88 | 3.6 | 0.075 | 4.72 | 0.499 | 4.29
ACTTACGGGTCAACGAGGTTAGAGCACGCGTATA | 3.74 | 4.28 | 0.679 | 0.825 | 2.64 | 4.7 | 1.33 | 4.99 | 0.957 | 4.2
GGAACGAGGGCAAAGTTGATAGGATCTGTCGACG | 3.81 | 4.2 | 0.474 | -0.389 | 0.743 | 1.31 | 0.619 | 1.58 | 0.0143 | 2.41
CCTAGCAGGCAAGGGTCACTCAAGCATTTCGCTT | 0.337 | 0.835 | -1.27 | -1.7 | 1.35 | 2.99 | -0.946 | 3.86 | -0.178 | 3.31
TCATATAGGTAAACAGGTGAAACTCCGTAAGTTA | 5.13 | 4.56 | 1.07 | 1.38 | 1.21 | 0.711 | 0.237 | 1.28 | 0.733 | 0.76
GGAACGAGTGCATTCGAGTTGATAGCATGGCGAT | -0.308 | -0.6 | -1.05 | -0.767 | -1.32 | 2.91 | 3.49 | -0.0398 | -1.2 | -0.311
ATATGTAGGTTAGGTGGGGTCATTCAGACTAGGC | 6.72 | 5.87 | 2.01 | 3.16 | 2.99 | 6.47 | 4.9 | 6.09 | 1.79 | 2.98
AGAATGAGGTTATACGTAGATCAGCGAAGAAAGT | 3.8 | 2.33 | 0.885 | 1.06 | 1.02 | 0.953 | 0.44 | 1.55 | -0.289 | 1.23
TCTTGTAGATGAAGCAGGTTAAGAAAGCCTGAGT | 1.86 | 0.0295 | 0.394 | -0.11 | 0.107 | 0.195 | 0.164 | 0.228 | -0.232 | -0.0996
TAGGCTAGGTCATTGGGCCAGTATAGTACGCATC | 2.74 | 3.99 | 0.305 | 0.421 | 1.41 | 1.32 | -0.0794 | 1.9 | 0.178 | 3.79
CCTCCTGGGCCAAAGGTCATTGATTCCAATGCTC | 1.03 | 4.67 | -0.712 | -0.452 | 3.43 | 5.26 | 1.79 | 5.99 | 0.948 | 4.3
CCAGACAGGAGAAAGGTAACTCAGTCTGGTACGC | 0.0518 | -0.161 | -0.761 | -0.621 | 0.229 | -0.00799 | 0.153 | 0.168 | 0.262 | 0.234

Source: the supplement of paper PMC6555819
